Target: Solute carrier family 2, facilitated glucose transporter member 1 (Homo sapiens) (UniProt P11166)
Assay: ST_JUDE_LEISH: Cytotoxicity at 2uM final concentration against transgenic Leishmania Mexicana promastigotes LmGLUT1 that are glucose transport deficient and complemented with the human glucose transporter GLUT1. Activity is measured by DNA content using SYBR green in vitro
Format: functional

Chain of Solute carrier family 2, facilitated glucose transporter member 1 (Homo sapiens) (P11166 whole entry): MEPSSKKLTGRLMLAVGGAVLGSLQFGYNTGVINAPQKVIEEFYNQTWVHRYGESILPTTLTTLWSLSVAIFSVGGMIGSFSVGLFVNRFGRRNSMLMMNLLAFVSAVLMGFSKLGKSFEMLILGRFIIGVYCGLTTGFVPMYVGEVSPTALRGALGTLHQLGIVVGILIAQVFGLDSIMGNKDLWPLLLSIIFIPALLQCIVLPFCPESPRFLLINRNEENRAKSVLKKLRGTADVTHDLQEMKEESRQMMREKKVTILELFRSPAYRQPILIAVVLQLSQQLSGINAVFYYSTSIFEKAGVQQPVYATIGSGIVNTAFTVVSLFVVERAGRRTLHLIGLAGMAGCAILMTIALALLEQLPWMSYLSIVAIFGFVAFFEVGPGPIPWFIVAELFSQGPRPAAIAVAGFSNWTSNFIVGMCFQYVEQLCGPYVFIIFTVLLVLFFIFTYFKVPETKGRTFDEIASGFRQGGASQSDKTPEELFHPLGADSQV

For `CCCCNC(=N)c1ccc(OCCCCCOc2ccc(C(=N)NCCCC)cc2)cc1`, which inhibition is on record?
The inhibition was 5.34%.

With `CS(=O)(=O)c1ccc2[nH]c(-c3cc(-c4ccc(OCCN5CCOCC5)cc4)cnc3N)nc2c1` as the compound, how does the inhibition read?
Its inhibition is 6.63%.

Which inhibition does the source give for `Cc1sc(CNCCCNc2cc(=O)c3ccccc3[nH]2)cc1Br` here?
Its inhibition is 0.99%.

For `COc1ccc(CNCc2ccccc2)cc1-c1ccc(S(=O)(=O)NCCN2CCCC2)s1`, which inhibition is on record?
The inhibition was 1.43%.

With `Cc1cccc2nc(-c3cccc(-c4ccc(NC(=O)C5CCCO5)cc4)c3)[nH]c12` (stereo unspecified) as the compound, how does the inhibition read?
The inhibition was 6.93%.

Which inhibition does the source give for `O=C(/C=C/c1ccc(Cl)c(Cl)c1)NCCCCCN1CCCN(C(=O)Nc2cccc(C(F)(F)F)c2)CC1` here?
The inhibition was 3.99%.

For `Cc1cccc2nc(-c3ccc(-c4cccc(NC(=O)CN5CCN(C)CC5)c4)s3)[nH]c12`, which inhibition is on record?
Its inhibition is -0.82%.

How did the inhibition turn out when `O=C(Nc1nc2cc(S(=O)(=O)NCc3ccc(Cl)c(Cl)c3)ccc2n1CCCN1CCCC1)c1ccc(Cl)cc1` was run?
Its inhibition is 1.48%.

For `O=C(Nc1ccccc1)Nc1cccc(-c2nn3c(OCC4CCCCN4)cccc3c2-c2ccncc2)c1` (stereo unspecified), which inhibition is on record?
The inhibition was 5.24%.

`CCC(C)NCCC(c1ccccc1)c1ccccc1O` (stereo unspecified) was tested. Which inhibition did it give?
The inhibition was 5.11%.

How did the inhibition turn out when `CCOc1ccc(CCC(=O)O)cc1OCC` was run?
Its inhibition is 2.83%.

`O=C(NC1CCC1)C1CCN(C(c2ccc(Cl)cc2)c2ccc(Cl)cc2)CC1` was tested. Which inhibition did it give?
The inhibition was -0.62%.

With `COc1cc(Cc2cnc(N)nc2N)c2c(c1OC)OC(C)C=C2` (stereo unspecified) as the compound, how does the inhibition read?
The inhibition was 1.59%.

`CCOc1cccc(C(=O)Nc2ccc(-c3nc4ccccc4[nH]3)cc2)c1` was tested. Which inhibition did it give?
The inhibition was 4.46%.

Which inhibition does the source give for `O=C(Nc1cccc(-c2ccc(-c3nc4cc(C(F)(F)F)ccc4[nH]3)cc2)c1)c1ccncc1` here?
The inhibition was 6.22%.

Which inhibition does the source give for `Oc1cc(Nc2ccnc3cc(-c4ccc(CN5CCCCC5)o4)c(Cl)cc23)c(Cl)cc1F` here?
The inhibition was 1.26%.

Source: ChEMBL document CHEMBL3433997, “St. Jude Leishmania screening dataset” (2016)
